Assay results taken from PubChem BioAssay (NCATS).
Records with an inconclusive call do not appear. Values without a mark were called inactive. Calls come from the whole dose curve; as a rule, active = well fitted cell-killing curve with a large enough effect; inconclusive = small, poorly fitted or top-dose-only effect, or effect the other way; inactive = flat fitted curve, though single readings scatter.

Test system: CASKI
Experiment: Primary qHTS to identify gynecologic anti-cancer compounds using libraries of approved drugs and bioactive compounds (AID 1345084); note: nearly all actives have a fitted effect of over 55% in size
Details: Gynecologic cancer cell panel viability, ATPlite luminescence, 48 h; series mostly up to 57.5 µM; activity change, negative = cytotoxicity: at the top concentration
Summary of the method: (§1)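 Luminescence from the ATPlite ATP-monitoring reagent indicates viable cell number; lower signal means cytotoxicity. Cells received compound 16 h after seeding and were exposed for 48 h across five concentrations.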
% is set by controls: 0 for no effect and ±100 for the full control effect.

| Compound | activity change, negative = cytotoxicity [%] |
| --- | --- |
| CN(Cc1ccc(C(=O)O)cc1)c1ccc(OCc2c(-c3c(Cl)cccc3Cl)noc2C2CC2)nc1C(F)(F)F | 14.3 |
| Cn1nccc1Nc1nccc(-c2ccn([C@H](CO)c3ccc(Cl)c(F)c3)c(=O)c2)n1 | 3.41 |
| C[N+]1(C)[C@@H]2CC[C@H]1CC(OC(=O)C(O)c1ccccc1)C2 (some centres not stated) | 12.5 |
| CC1CCN(c2cc(NC(=O)c3ccccc3)ncn2)CC1 | 6.7 |
| CCOc1ccc(-c2nc(-c3cccc4c3CCC4NCCO)no2)cc1OCC (configuration not stated) | -14.8 |
| CCC(=O)c1cc(-c2ccc(Cl)cc2)n(-c2ccc(S(N)(=O)=O)cc2)c1C | -4.41 |
| COc1cc2nc(-c3cc(F)ccc3O)nc(N[C@@H]3CNC[C@H]3C(C)(C)O)c2cc1OC | -2.38 |
| COc1cccc(NC[C@@H](O)Cn2c3ccc(Br)cc3c3cc(Br)ccc32)c1 | -0.869 |
| O=C(/C=C/n1cnc(-c2cc(C(F)(F)F)cc(C(F)(F)F)c2)n1)NNc1cnccn1 | -17.8 |
| COc1cc(-c2cc(-c3cccc(O)c3)cnc2N)cc(OC)c1OC | -18.3 |
| COc1c(N2CC3CCCNC3C2)c(F)cc2c(=O)c(C(=O)O)cn(C3CC3)c12 (configuration not stated) | 12.2 |
| COc1ccc(Cl)cc1[C@@]1(F)C(=O)Nc2cc(C(F)(F)F)ccc21 | -26.2 |
| COc1ccc(-c2c(C)c(C(=O)NN3CCCCC3)nn2-c2ccc(Cl)cc2Cl)cc1 | -11.4 |
| C[C@H](NC(=O)C(C)(C)Oc1ccc(C(F)(F)F)cn1)[C@@H](Cc1ccc(Cl)cc1)c1cccc(C#N)c1 | -2.29 |

Test system: Es-2
Experiment: as above
Details: Gynecologic cancer cell panel viability, ATPlite luminescence, 48 h; series mostly up to 57.5 µM; activity change, negative = cytotoxicity: at the top concentration
Summary of the method: as §1

| Compound | activity change, negative = cytotoxicity |
| --- | --- |
| CC(=O)N1CCN([C@H]2CCN(C(=O)N(C)[C@H](C)c3cc(C(F)(F)F)cc(C(F)(F)F)c3)[C@@H](c3ccc(F)cc3C)C2)CC1 | 1.72% |
| Nc1ccc(N)c([N+](=O)[O-])c1 | 14.2% [at 116 µM] |
| C=C1C(=O)O[C@@H]2C[C@@H](C)[C@]34C[C@]5(C(=O)O[C@H]6CC(C)=C([C@H](C)CCCO)[C@H](OC(=O)C(C)CC)[C@H]65)[C@@H](C(C)=C3C[C@@H]12)[C@H]4OC(C)=O (some centres not stated) | -24.2% [at 25.3 µM] |
| COc1ccccc1-c1c[nH]c2ncc(-c3cncc(C(=O)N(C)C)c3)cc12 | -27.6% |
| Fc1ccccc1CNCc1ccc(-c2ccnc3[nH]ccc23)cc1 | -3.35% |
| CCCCc1nc(C)c(CC(=S)N(C)C)c(=O)n1Cc1ccc(-c2ccccc2-c2nn[nH]n2)cc1 | -2.68% |
| CNc1nc(-c2ccc3c(N)n[nH]c3c2)cc(N2CC(C(=O)NC3CCCCC3)CCC2C)n1 (configuration not stated) | -23.3% |
| CC[C@H]1OC(=O)[C@H](C)[C@@H](O[C@H]2C[C@@](C)(OC)[C@@H](O)[C@H](C)O2)[C@H](C)[C@@H](O[C@@H]2O[C@H](C)C[C@H](N(C)C)[C@H]2O)[C@](C)(O)C[C@@H](C)/C(=N/OCOCCOC)[C@H](C)[C@@H](O)[C@]1(C)O | -0.972% |
| C[C@@H](CN1CCC(n2c(=O)[nH]c3cc(Cl)ccc32)CC1)NC(=O)c1ccc2ccccc2c1 | 6.5% |
| CC1=CC(=O)[C@@]2(C(C)C)C[C@@H]12 | -24.5% |
| CN(C)CC(=O)Nc1ccc2[nH]c(=O)c3ccccc3c2c1 | -13% |
| C=C1C(=O)O[C@@H]2/C=C(/C)CC3C=C(C[C@H](OC(=O)/C(C)=C\C)[C@@H]12)C(=O)O3 (some centres not stated) | -23% [at 38.5 µM] |
| COc1ccc2c(c1)CN(C(=O)CCN1CCC(Cc3ccccc3)CC1)CCS2 | -0.0476% [at 25.3 µM] |
| COc1ccc(-c2nc(-c3cc(C(F)(F)F)cc(C(F)(F)F)c3)n(Cc3ccc(C(N)=O)cc3)c2-c2ccc(OC)cc2)cc1 | -0.399% |
| CNc1cc(OC)c(C(=O)N[C@@H]2CCN(Cc3ccccc3)[C@@H]2C)cc1Cl | -3.43% |
| CCOC(=O)CCC(=O)O[C@H]1[C@H](O[C@@H]2[C@@H](C)[C@H](O[C@H]3C[C@@](C)(OC)[C@@H](O)[C@H](C)O3)[C@@H](C)C(=O)O[C@H](CC)[C@@](C)(O)[C@H](O)[C@@H](C)C(=O)[C@H](C)CC2(C)O)O[C@H](C)C[C@@H]1N(C)C (some centres not stated) | 4.52% |
| CCC(=O)Nc1cccc(Oc2nc(Nc3ccc(N4CCN(C)CC4)cc3OC)ncc2Cl)c1 | 2.03% |

| Compound | activity change, negative = cytotoxicity |
| --- | --- |
| Cc1cc(CN)cc(C)c1NC(=O)c1ccc(-c2cc(Cl)ccc2Cl)o1 | -0.306% |
| C=C1C(=O)O[C@@H]2[C@H]1[C@H](O)C[C@]1(C)[C@@H](O)CC=C(C)[C@@H]21 | -14.7% |
| CC(C)c1ccc(NC(=O)C(c2ccccc2)N(C)C(=O)Cc2c[nH]c3ccccc23)cc1 (configuration not stated) | -5.17% |
| Cc1cc(C)c(NC(=O)N(Cc2ccc3c(c2)Cc2ccccc2-3)C2CCCCCC2)c(C)c1 | 3.55% |
| CN(Cc1ccc(C(=O)O)cc1)c1ccc(OCc2c(-c3c(Cl)cccc3Cl)noc2C2CC2)nc1C(F)(F)F | -6.69% |
| Cn1nccc1Nc1nccc(-c2ccn([C@H](CO)c3ccc(Cl)c(F)c3)c(=O)c2)n1 | -10.3% |
| C[N+]1(C)[C@@H]2CC[C@H]1CC(OC(=O)C(O)c1ccccc1)C2 (some centres not stated) | 7.34% |
| CC1CCN(c2cc(NC(=O)c3ccccc3)ncn2)CC1 | -25.4% |
| CCC(=O)c1cc(-c2ccc(Cl)cc2)n(-c2ccc(S(N)(=O)=O)cc2)c1C | 10.7% |
| COc1cc2nc(-c3cc(F)ccc3O)nc(N[C@@H]3CNC[C@H]3C(C)(C)O)c2cc1OC | 0.0322% |
| COc1cccc(NC[C@@H](O)Cn2c3ccc(Br)cc3c3cc(Br)ccc32)c1 | -3.41% |
| COc1cc(-c2cc(-c3cccc(O)c3)cnc2N)cc(OC)c1OC | -12.5% |
| COc1c(N2CC3CCCNC3C2)c(F)cc2c(=O)c(C(=O)O)cn(C3CC3)c12 (configuration not stated) | -3.24% |
| COc1ccc(Cl)cc1[C@@]1(F)C(=O)Nc2cc(C(F)(F)F)ccc21 | -4.43% |
| COc1ccc(-c2c(C)c(C(=O)NN3CCCCC3)nn2-c2ccc(Cl)cc2Cl)cc1 | -1.94% |
| C[C@H](NC(=O)C(C)(C)Oc1ccc(C(F)(F)F)cn1)[C@@H](Cc1ccc(Cl)cc1)c1cccc(C#N)c1 | -9.47% |
